From PubChem
GLP-1R agonist – agonists of human GLP-1 receptor. actives 0.007% (n = 380,000). AID 624172. HEK293 GLP-1R CRE-luciferase, luminescence, 4-6 h; cells express a hypersensitive GLP-1R form. Potency, µM (titrated, usually from 45.6 µM), most hits filed as activators. P43220
Target sequence (P43220 whole entry, looked up): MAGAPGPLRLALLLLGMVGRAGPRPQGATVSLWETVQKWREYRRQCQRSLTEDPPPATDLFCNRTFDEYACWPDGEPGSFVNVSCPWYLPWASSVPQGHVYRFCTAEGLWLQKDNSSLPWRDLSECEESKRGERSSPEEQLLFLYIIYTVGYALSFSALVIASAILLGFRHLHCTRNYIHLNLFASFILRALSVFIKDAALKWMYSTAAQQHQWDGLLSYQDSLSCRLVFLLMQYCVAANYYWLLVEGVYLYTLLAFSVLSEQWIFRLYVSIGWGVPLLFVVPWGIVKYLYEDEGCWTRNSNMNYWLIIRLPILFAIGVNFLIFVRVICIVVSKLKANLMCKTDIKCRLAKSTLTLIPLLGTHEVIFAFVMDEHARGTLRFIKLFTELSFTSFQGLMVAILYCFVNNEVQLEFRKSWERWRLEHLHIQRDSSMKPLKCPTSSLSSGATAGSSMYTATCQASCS
DRD3 agonist – D3 dopamine receptor (human) agonism | P35462 | D3R DiscoveRx beta-arrestin cells, luminescence, 90 min | max activation, % | actives 0.58% (n = 410,000) | AID 652048; in the data active means max activation above about 30%
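Agonist-mode cell screen: cells plated at 1500/well and incubated overnight at 37 °C, then exposed to library compounds for 90 min at 37 °C. Detection reagent was added for 30–60 min at room temperature, and luminescence was read.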
D3 antag – blocks the human D3 dopamine receptor. actives 2.5% (n = 360,000). max response, negative = inhibition, %. AID 652054. D3R cells, DiscoveRx beta-arrestin luminescence, antagonist mode; stronger effect = lower value; in the data active means max response below about -50%; inconclusive means no clear call, values can overlap the other calls
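Cells plated overnight at 1500 cells/well, then exposed to library compounds with dopamine controls for 90 minutes at 37 degrees C. DiscoveRx reagent added for 30–60 minutes at room temperature; luminescence read, quantitative HTS format.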
GLP1R inv ag – acts as inverse agonist at human GLP-1 receptor | P43220 | HEK293 GLP-1R CRE-luciferase, luminescence, 24 h; GLP-1R form is constitutively active | Potency, µM (highest dose often 38.3 µM), hits mostly inhibitors | actives 1.6% (n = 410,000) | AID 624417; further: nearly all actives have a fitted effect of over 55% in size
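HEK293 cells stably co-expressing a cAMP-responsive luciferase reporter and constitutively active GLP-1R were seeded, incubated 12 h, then exposed to compounds for 24 h at 37 C. Luminescence was read 12 min after detection reagent; inverse agonists lower signal.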
Hits are given with their value; . = inactive; ? = inconclusive; / = not tested or not shown; [ ] = dose if it differs, or a comment. Only some compounds are listed: those with a hit (about 4.3% of all), similar ones and a draw of the others. Unless noted, the call rests on the fitted dose curve; in most records, active means well fitted curve in the direction sought with a large enough effect; inconclusive means small, poorly fitted or top-dose-only effect, or another doubt; inactive means no such curve, though single readings can be large; an effect the other way counts as inactive or inconclusive.

SMILES	GLP-1R agonist	DRD3 agonist	D3 antag	GLP1R inv ag
CCN(CC)P(=O)(Nc1cccc(C(F)(F)F)c1)c1ccc(N(C)C)cc1NC(=O)c1ccco1 (configuration not stated)	.	.	.	2.5µM
CN(C(=O)c1cc2c(=O)n3ccccc3nc2n1C)c1ccccc1	/	.	/	.
CCc1cc(C(=O)NNC(=S)Nc2cc(C)ccc2C)cs1	.	.	.	.
CN(C(=O)CSc1nncn1-c1ccccc1)C1CCS(=O)(=O)C1 (configuration not stated)	.	.	-54.3	.
O=c1c2cccnc2n(Cc2ccccc2F)c(=O)n1Cc1ccc(F)cc1	/	.	/	?
O=C(Nc1ccc(S(=O)(=O)Nc2nccs2)cc1)c1cc(-c2ccccc2Cl)nc2ccccc12	.	.	-85.2	?
CN(CCOc1ccc(Cl)cc1)C(=O)c1cccc(S(=O)(=O)N2CCN(c3ccc(F)cc3)CC2)c1	.	.	.	4µM
C/C(=N\NS(=O)(=O)c1ccc(Cl)c([N+](=O)[O-])c1)c1cc2ccccc2o1	.	.	-98	.
CCOc1ccc(/C=C2/SC(=O)NC2=S)cc1	.	.	.	.
COc1ccc(OC)c(NC(=S)N(CCc2c(C)[nH]c3ccccc23)Cc2cccs2)c1	.	.	.	?
COc1ccccc1N1CCN(C2CCCN(C(=O)c3ccoc3C)C2)CC1 (configuration not stated)	.	.	.	.
Cc1sc2nc(CN3CCCCC3)nc(Cl)c2c1C	.	.	.	.
Cc1ccc(C)c(S(=O)(=O)Nc2ccc(S(=O)(=O)Nc3onc(C)c3C)cc2)c1	.	.	-52	.
COc1ccc(S(=O)(=O)NCC(c2ccco2)N2CCN(c3ccc(F)cc3)CC2)cc1C (configuration not stated)	/	.	/	?
Cc1ccc(C(=O)N2CCC(N3CCN(Cc4ccc(F)cc4)C(=O)C3=O)CC2)cc1	/	.	/	.
Cc1oc(-c2cccc(Br)c2)nc1Cn1c(SCc2cccc(F)c2)nc2cccnc21	/	.	/	.
COc1ccc(CN2CCN(C3CCSCC3)CC2CCO)c(C)c1C (configuration not stated)	.	.	-64	.
CCOC(=O)C1CCN(CC(O)COc2ccc(S(=O)(=O)N3CCCC3)cc2[N+](=O)[O-])CC1 (configuration not stated)	.	.	.	.
CCn1c(Cl)c(C=O)s/c1=N\S(=O)(=O)c1ccccc1	.	.	-122	?
Cc1ccc(Cl)cc1-n1ncc2c(NCCCc3ccccc3)ncnc21	/	.	/	11.2µM
CC(=O)Nc1ccc(S(=O)(=O)NCc2ccc(C(=O)NCCN3CCCCCC3)cc2)cc1	.	.	-53	.
COc1ccc(-c2nc3cccc(C)n3c2NCc2ccco2)cc1OC	.	.	-52	?
O=C(NCCCN1CCN(c2ccccc2)CC1)C1CCCN(c2ncnc3c2nc2n3CCCCC2)C1 (configuration not stated)	.	.	-67	?
COc1ccc(C(C)(NC(C)=O)c2nc(-c3ccc(F)cc3OC)cs2)cc1 (configuration not stated)	.	.	.	?
O=c1c2ccc([N+](=O)[O-])cc2ncn1CCOc1cccc(Br)c1	.	32.4	.	.
SMILES	GLP-1R agonist	DRD3 agonist	D3 antag	GLP1R inv ag
COc1ccc(CCC(=O)N2CCc3c([nH]c4ccccc34)C2c2ccc(F)cc2)cc1 (configuration not stated)	/	.	/	10µM
COc1ccccc1NC(=O)Nc1nc(CC(=O)Nc2ccc(OC)c(OC)c2)cs1	.	.	.	.
CC1(C(=O)NC2CCN(Cc3ccccc3)CC2)CCN1CCc1ccccc1 (configuration not stated)	.	.	-85	?
CC(C)N1CCN(CC2COc3ccccc3O2)CC1 (configuration not stated)	.	.	-50	.
CCCn1c(N)c(N(CCOC)C(=O)CSc2cc(C)c3cccc(C)c3n2)c(=O)[nH]c1=O	.	.	.	.
CCOC(=O)C1(Nc2nccs2)Sc2ccccc2NC1=O (configuration not stated)	.	.	.	?
CCOc1ccccc1NC(=O)Cn1cc(C(=O)c2cccc(OC)c2)c(=O)c2ccc(C)nc21	/	.	/	.
CC(C)(/C=N/O)N(O)C=C1C=CC(=O)C=C1	.	.	.	.
